Experimental data as given in PubChem BioAssay (Tox21).
Inconclusive results are not listed. The source made the active and inactive calls. Unless noted, calls follow the shape of the dose curve; as a rule, active = well fitted curve in the direction sought with a large enough effect in the repeat runs; inconclusive = weak or mixed curves; inactive = no such curve, though single readings can be large; an effect the other way counts as inactive or inconclusive.

What was measured:
[1] = qHTS assay to test for compound auto fluorescence at 460 nm (blue) in HEK293 cell free culture (AID 720681)
Method in brief: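 Compounds were added to cell-free DMEM with 10% FBS and fluorescence read directly. The blue channel used 405 nm excitation and 460 nm emission, with triamterene as the reference fluorophore.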

[2] = qHTS assay to test for compound auto fluorescence at 535 nm (green) in HEK293 cell free culture (AID 720682)
Method in brief: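 Steps: dispense DMEM/10% FBS into empty wells; pin in compound or DMSO; measure fluorescence at 485/535 nm. Values are fluorescein equivalents.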

[3] = qHTS assay to test for compound auto fluorescence at 590 nm (red) in HEK293 cell free culture (AID 720683)
Method in brief: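 Cell-free wells of DMEM with 10% FBS received compound, and intrinsic fluorescence was read at excitation/emission 540/590 nm. Values expressed as equivalence to Rose Bengal sodium.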

[4] = qHTS assay to test for compound auto fluorescence at 590 nm (red) in HepG2 cell free culture (AID 720684)
Method in brief: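 Compound was pinned into wells holding MEM with 10% FBS and no cells, and red fluorescence was read at Ex/Em 540/590 nm. Signal is expressed as auto fluorescence equivalency relative to Rose Bengal sodium.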

[5] = qHTS assay to test for compound auto fluorescence at 460 nm (blue) in HepG2 cells (AID 720687)
Method in brief: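 HepG2 cells in MEM with 10% FBS, attached overnight at 37 C, were exposed to compound or DMSO for 1 hr at 37 C, 5% CO2. Blue fluorescence was read at 405/460 nm, with triamterene as reference fluorophore.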

[6] = target: Glucocorticoid receptor (Homo sapiens) (UniProt P04150); assay: qHTS assay to identify small molecule agonists of the glucocorticoid receptor (GR) signaling pathway (AID 720691; active = well fitted activation curve with a large enough effect in the signal ratio in the repeat runs, not every such curve was filed as active; the % refers to the signal ratio)
Method in brief: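 Reporter read-out: fluorescence intensity following 2 h room-temperature LiveBLAzer B/G FRET substrate loading. Prior step: GR-bla HeLa cells held 4 h, then treated 18 h at 37 C.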

[7] = qHTS assay to identify small molecule antagonists of the glucocorticoid receptor (GR) signaling pathway - cell viability counter screen (AID 720693); also: nearly all actives have a fitted effect of over 55% in size
[8] = qHTS assay for identifying genotoxic compounds that show differential cytotoxicity against isogenic chicken DT40 cell lines with known DNA damage response pathways - Rev3 mutant cell line (AID 743014); also: nearly all actives have a fitted effect of over 55% in size; also: potency is read from the fitted curve at half-maximal effect
[9] = qHTS assay for identifying genotoxic compounds that show differential cytotoxicity against isogenic chicken DT40 cell lines with known DNA damage response pathways - Rad54/Ku70 mutant cell line (AID 743015); also: nearly all actives have a fitted effect of over 60% in size; also: potency is read from the fitted curve at half-maximal effect
[10] = qHTS assay to identify small molecule antagonists of the androgen receptor (AR) signaling pathway - cell viability counter screen (AID 743033; also: nearly all actives have a fitted effect of over 45% in size)
[11] = qHTS assay to identify small molecule antagonists of the androgen receptor (AR) signaling pathway using the MDA cell line - cell viability counter screen (AID 743041; also: nearly all actives have a fitted effect of over 45% in size)
Method in brief: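 MDA-kb2 AR-luc cells (MMTV-luciferase, AR/GR responsive) treated with compounds plus R1881 agonist for 16 h at 37C. CellTiter-Fluor added at 15.5 h; fluorescence read after 30 min in the same wells.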

[12] = qHTS assay to test for compound auto fluorescence at 460 nm (blue) in HepG2 cell free culture (AID 720685)
Method in brief: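 Compound (23 nL) or DMSO pinned into cell-free MEM with 10% FBS; blue fluorescence read at 405/460 nm excitation/emission, expressed as auto-fluorescence equivalency to triamterene.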

[13] = qHTS assay to test for compound auto fluorescence at 535 nm (green) in HepG2 cell free culture (AID 720686)
[14] = target: Glucocorticoid receptor (Homo sapiens) (UniProt P04150); assay: qHTS assay to identify small molecule antagonists of the glucocorticoid receptor (GR) signaling pathway (AID 720692; active = well fitted inhibition curve with a large enough effect in the signal ratio in the repeat runs, not every such curve was filed as active; the % refers to the signal ratio)
Method in brief: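 Dexamethasone (5 nM final) stimulated a stably integrated GRE-beta-lactamase reporter in HeLa cells during 18 h co-incubation with compounds; signal was quantified as fluorescence intensity of B/G FRET substrate after 2 h.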

[15] = qHTS assay for identifying genotoxic compounds that show differential cytotoxicity against isogenic chicken DT40 cell lines with known DNA damage response pathways - wild type cell line (AID 743012); also: nearly all actives have a fitted effect of over 60% in size; also: potency is read from the fitted curve at half-maximal effect
Method in brief: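 Using parental DT40 (300 cells/well), compounds delivered in DMSO incubate 40 h at 37 C/5% CO2. CellTiter-Glo reagent then stands 30 min at room temperature, and luminescence gives cell viability.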

[16] = target: Androgen receptor (Homo sapiens) (UniProt P10275); assay: qHTS assay to identify small molecule antagonists of the androgen receptor (AR) signaling pathway (AID 743035; active = well fitted inhibition curve with a large enough effect in the signal ratio in the repeat runs, not every such curve was filed as active; the % refers to the signal ratio)
Method in brief: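 Using qHTS, AR-UAS-bla GripTite HEK293 cells received compound, then R1881, and were cultured 16 h at 37C/5% CO2 before a 2 h room-temperature LiveBLAzer B/G FRET substrate step and fluorescence measurement.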

[17] = target: Androgen receptor (Homo sapiens) (UniProt P10275); assay: qHTS assay to identify small molecule agonists of the androgen receptor (AR) signaling pathway (AID 743036; active = well fitted activation curve with a large enough effect in the signal ratio in the repeat runs, with a control signal flat, not every such curve was filed as active; the % refers to the signal ratio)
Method in brief: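 Reporter line: GeneBLAzer AR-UAS-bla-GripTite (HEK293). Steps: plate cells, 4 h rest, add compounds, 16 h at 37C, add LiveBLAzer B/G substrate, 2 h at RT, read fluorescence.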

[18] = target: Androgen receptor (Homo sapiens) (UniProt P10275); assay: qHTS assay to identify small molecule agonists of the androgen receptor (AR) signaling pathway using the MDA cell line (AID 743040; also: nearly all actives have a fitted effect of over 20% in size)
Method in brief: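 MDA-kb2 breast carcinoma cells carrying MMTV-luciferase (responsive to AR and GR), plated 5 h then treated 16 h with compounds at 37C, 0% CO2. Read-out was ONE-Glo luminescence after 30 min at room temperature.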

[19] = target: Androgen receptor (Homo sapiens) (UniProt P10275); assay: qHTS assay to identify small molecule antagonists of the androgen receptor (AR) signaling pathway using the MDA cell line (AID 743042; also: nearly all actives have a fitted effect of over 55% in size)
Method in brief: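 MDA-kb2 breast carcinoma cells carrying MMTV-luciferase (AR/GR responsive) were co-treated with compounds and the agonist R1881 for 16 h at 37C. Inhibition read as ONE-Glo luminescence; CellTiter-Fluor fluorescence measured in parallel for cytotoxicity.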
% is scaled to controls: 0 for no effect and ±100 for the full control effect.

Chain of Glucocorticoid receptor (Homo sapiens) (P04150 whole entry, looked up): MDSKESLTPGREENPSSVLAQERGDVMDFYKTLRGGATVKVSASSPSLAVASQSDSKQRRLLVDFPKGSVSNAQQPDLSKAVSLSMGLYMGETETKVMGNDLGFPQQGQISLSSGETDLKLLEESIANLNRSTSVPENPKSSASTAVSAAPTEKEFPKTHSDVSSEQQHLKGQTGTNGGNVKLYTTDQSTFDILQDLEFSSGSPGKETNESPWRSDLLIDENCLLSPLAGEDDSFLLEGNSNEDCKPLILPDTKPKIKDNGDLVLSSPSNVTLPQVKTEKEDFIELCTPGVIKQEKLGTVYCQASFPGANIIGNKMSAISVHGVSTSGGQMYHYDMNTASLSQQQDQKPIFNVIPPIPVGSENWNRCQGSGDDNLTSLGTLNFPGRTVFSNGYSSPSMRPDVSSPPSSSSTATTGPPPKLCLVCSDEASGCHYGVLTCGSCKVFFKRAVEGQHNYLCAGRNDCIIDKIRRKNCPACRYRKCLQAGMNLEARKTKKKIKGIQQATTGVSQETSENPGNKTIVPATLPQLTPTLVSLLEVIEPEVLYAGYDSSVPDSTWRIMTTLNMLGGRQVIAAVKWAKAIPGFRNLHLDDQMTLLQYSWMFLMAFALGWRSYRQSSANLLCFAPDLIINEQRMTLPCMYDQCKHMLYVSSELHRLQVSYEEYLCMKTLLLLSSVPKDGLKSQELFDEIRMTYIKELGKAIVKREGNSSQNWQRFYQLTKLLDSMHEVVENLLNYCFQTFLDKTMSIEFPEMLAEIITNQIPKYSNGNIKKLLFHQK
Chain of Androgen receptor (Homo sapiens) (P10275 whole entry, looked up): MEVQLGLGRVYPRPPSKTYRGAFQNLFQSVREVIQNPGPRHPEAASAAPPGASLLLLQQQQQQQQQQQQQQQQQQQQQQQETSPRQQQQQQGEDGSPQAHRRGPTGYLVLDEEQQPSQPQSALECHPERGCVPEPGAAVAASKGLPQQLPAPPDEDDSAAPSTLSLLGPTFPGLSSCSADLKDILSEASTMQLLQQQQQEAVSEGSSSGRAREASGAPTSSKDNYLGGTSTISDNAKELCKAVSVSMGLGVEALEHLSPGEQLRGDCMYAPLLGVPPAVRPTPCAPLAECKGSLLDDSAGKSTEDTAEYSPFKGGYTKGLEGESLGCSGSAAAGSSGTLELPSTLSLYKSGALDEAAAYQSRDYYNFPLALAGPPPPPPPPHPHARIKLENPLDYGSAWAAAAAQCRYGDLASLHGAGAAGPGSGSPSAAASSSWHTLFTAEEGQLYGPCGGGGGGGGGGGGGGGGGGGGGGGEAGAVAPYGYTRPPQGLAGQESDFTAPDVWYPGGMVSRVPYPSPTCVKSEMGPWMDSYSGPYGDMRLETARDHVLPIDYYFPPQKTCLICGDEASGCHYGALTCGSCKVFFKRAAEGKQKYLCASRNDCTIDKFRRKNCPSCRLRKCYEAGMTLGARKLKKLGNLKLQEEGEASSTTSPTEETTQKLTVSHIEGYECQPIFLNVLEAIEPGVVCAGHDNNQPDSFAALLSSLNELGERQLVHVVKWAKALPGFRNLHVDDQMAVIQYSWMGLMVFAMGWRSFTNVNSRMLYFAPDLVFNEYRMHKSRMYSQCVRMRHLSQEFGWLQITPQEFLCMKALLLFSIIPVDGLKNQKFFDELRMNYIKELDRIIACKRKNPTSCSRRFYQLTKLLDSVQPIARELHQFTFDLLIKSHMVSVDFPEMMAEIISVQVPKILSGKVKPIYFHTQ

c1ccc(-c2nn[nH]n2)cc1
inactive: outcome [1] | outcome [2] | outcome [3] | outcome [4] | outcome [5] | Potency [6] | outcome [7] | Potency [8] | Potency [9] | outcome [10] | Potency [11]

CCCSSCCC
inactive: outcome [1] | outcome [3] | outcome [4] | outcome [12] | outcome [13] | outcome [5] | Potency [6] | outcome [14] | outcome [7] | Potency [15] | Potency [8] | Potency [9] | outcome [10] | Potency [11]

CC(C)C1OCCN1CCOC(=O)NCCCCCCNC(=O)OCCN1CCOC1C(C)C (stereo unspecified)
inactive: outcome [1] | outcome [2] | outcome [3] | outcome [4] | outcome [13] | outcome [5] | Potency [6] | outcome [14] | Potency [15] | Potency [8] | Potency [9] | outcome [16] | outcome [17] | Potency [18] | Potency [11] | outcome [19]

CCCCCCCCCCCCCBr
active: Potency [8] 54.3 µM
inactive: outcome [1] | outcome [3] | outcome [4] | outcome [12] | outcome [13] | outcome [5] | outcome [7] | outcome [10] | Potency [11]

C[C@H]1[C@@H](c2ccccc2)NC(=O)N1C
inactive: outcome [1] | outcome [3] | outcome [4] | outcome [12] | outcome [13] | outcome [5] | outcome [7] | Potency [15] | Potency [8] | outcome [10] | Potency [11]

O=C1CCCCO1
inactive: outcome [1] | outcome [2] | outcome [3] | outcome [4] | outcome [12] | outcome [5] | Potency [6] | outcome [14] | Potency [15] | Potency [8] | Potency [9] | outcome [10] | Potency [11]

CC1=C(C(=O)O)N2C(=O)[C@@H](NC(=O)[C@H](N)c3ccccc3)[C@H]2SC1
inactive: outcome [1] | outcome [2] | outcome [3] | outcome [4] | outcome [12] | outcome [5] | Potency [6] | outcome [14] | outcome [7] | Potency [15] | Potency [8] | Potency [9] | outcome [10] | Potency [11]

O=C1c2ccccc2C(=O)c2cc(Cl)ccc21
inactive: fluorescence, % of fluorescent control [1] -0.0102% [at 3.72 µM] | fluorescence, % of fluorescent control [3] -0.094% [at 3.72 µM] | fluorescence, % of Rose Bengal [4] -0.0228% [at 3.72 µM] | fluorescence, % of fluorescent control [12] -0.0625% [at 3.72 µM] | fluorescence, % of fluorescein control [13] -0.0292% [at 3.72 µM] | fluorescence, % of fluorescent control [5] -0.0186% [at 3.72 µM] | activation [6] -4.3% [at 6.9 µM] | activity change, negative = inhibition [14] -15.1% [at 7.04 µM] | viability change, negative = cytotoxic [7] -1.8% [at 7.04 µM] | activity change, negative = cytotoxicity [15] 8.37% [at 8.52 µM] | activity, negative = cytotoxicity [8] 3.55% [at 8.53 µM] | activity change, negative = cytotoxicity [9] 2.51% [at 8.55 µM] | activity change, negative = cytotoxicity [10] 5.05% [at 7.04 µM] | viability change, negative = cytotoxic [11] -1.61% [at 8.47 µM]

CO[Si](CCCn1c(=O)n(CCC[Si](OC)(OC)OC)c(=O)n(CCC[Si](OC)(OC)OC)c1=O)(OC)OC
inactive: outcome [1] | outcome [3] | outcome [4] | outcome [12] | outcome [13] | outcome [5] | outcome [7] | Potency [15] | Potency [8] | outcome [10] | Potency [11]

CN1C[C@@H]2C[C@H]1CN2c1cc2c(cc1F)c(=O)c(C(=O)O)cn2C1CC1
active: Potency [15] 7.5 µM | Potency [8] 9.44 µM | Potency [9] 11.9 µM
inactive: outcome [1] | outcome [2] | outcome [3] | outcome [4] | outcome [12] | outcome [13] | outcome [5] | Potency [6] | outcome [14] | outcome [10] | Potency [11]

CC(=O)CCC1=C(C)CCCC1(C)C
inactive: outcome [1] | outcome [2] | outcome [3] | outcome [4] | outcome [12] | outcome [5] | Potency [6] | outcome [14] | outcome [7] | Potency [15] | outcome [10] | Potency [11]

COc1ccc2c(c1)c1c3n2CCN(C)C3=NCC1
inactive: outcome [1] | outcome [2] | outcome [3] | outcome [4] | outcome [12] | outcome [13] | outcome [5] | Potency [6] | outcome [7] | outcome [10] | outcome [16] | Potency [18] | Potency [11]
active: Potency [9] 23.7 µM

O=C(O)CCCCCC(=O)O
inactive: outcome [1] | outcome [2] | outcome [3] | outcome [4] | outcome [12] | outcome [13] | outcome [5] | Potency [6] | outcome [14] | Potency [15] | Potency [8] | Potency [9] | outcome [10] | Potency [11]

C=CC(=O)OCC1CCCO1 (stereo unspecified)
inactive: outcome [1] | outcome [3] | outcome [4] | outcome [12] | outcome [5] | outcome [7] | Potency [15] | Potency [8] | Potency [9] | outcome [10] | Potency [11]

Cc1ccnc(N)c1
active: Potency [8] 48.6 µM | Potency [9] 48.6 µM
inactive: outcome [1] | outcome [2] | outcome [3] | outcome [4] | outcome [12] | outcome [13] | outcome [5] | Potency [6] | outcome [14] | outcome [7] | outcome [10] | Potency [11]

CCCCOC(=O)[C@H](C)O
inactive: outcome [1] | outcome [2] | outcome [3] | outcome [4] | outcome [12] | outcome [13] | outcome [5] | Potency [6] | outcome [14] | outcome [7] | Potency [8] | Potency [9] | outcome [10] | Potency [11]

CC(=O)CC(=O)Nc1ccc(C)cc1C
inactive: outcome [1] | outcome [2] | outcome [3] | outcome [4] | outcome [5] | Potency [6] | outcome [14] | outcome [7] | Potency [15] | Potency [8] | Potency [9] | outcome [10] | outcome [16] | outcome [17] | Potency [18] | Potency [11] | outcome [19]

CC(C)CCOC(=O)c1ccccc1
inactive: outcome [1] | outcome [2] | outcome [3] | outcome [4] | outcome [13] | outcome [5] | outcome [7] | Potency [15] | Potency [8] | Potency [9] | outcome [10] | Potency [11]

CC1CCc2c(N3CCC(O)CC3)c(F)cc3c(=O)c(C(=O)O)cn1c23 (stereo unspecified)
inactive: outcome [1] | outcome [2] | outcome [3] | outcome [4] | outcome [12] | outcome [5] | Potency [6] | outcome [14] | outcome [7] | outcome [10] | Potency [11]
active: Potency [15] 26.6 µM

CCCCCCCCCCCCCCCCCCOCCO
inactive: fluorescence, % of fluorescent control [1] -0.0158% [at 18.6 µM] | activity change [2] -0.0191% [at 18.6 µM] | fluorescence, % of fluorescent control [3] 0.138% [at 18.6 µM] | fluorescence, % of Rose Bengal [4] -0.0112% [at 18.6 µM] | fluorescence, % of fluorescent control [12] 0.0125% [at 18.6 µM] | fluorescence, % of fluorescent control [5] 0.0321% [at 18.6 µM] | Potency [6] | outcome [7] | Potency [15] | Potency [8] | Potency [9] | outcome [10] | Potency [11]
